Results: PubChem BioAssay AID720650 (Broad Institute, 2013)
A number with no mark means an inactive call. Active and inactive are the calls of the source. The rule behind the calls is not given here.

Assay: C difficile toxins, biochemical counterscreen, UDPG substrate absence, confirmatory dose response (AID 720650)
Details: series mostly up to 19.5 µM; activity change, negative = inhibition: at the top concentration

| SMILES | AC50 | activity change, negative = inhibition [%] |
| --- | --- | --- |
| CCOC(=O)Nc1ccc(OC(=O)Oc2ccc(NC(=O)OCC)cc2)cc1 | > 39 µM | – |
| CNC(=O)C1Cc2c(-c3ccccc3Oc3ccccc3)ccnc2O1 (centres undefined) | > 39 µM | – |
| O=C(NCc1cc(C(F)(F)F)cc(C(F)(F)F)c1)C1CC(c2c(Cl)cccc2Cl)=NO1 (centres undefined) | – | 0.624 |
| CC(C)C12NC(=O)NC(=O)N1CCS2 (centres undefined) | – | -8.68 |
| CCCNC(=O)N1CC[C@@H]2[C@H]1c1cc(-c3ccccc3)ccc1N(C)[C@H]2CO | 3.8 µM (active) | – |
| COc1ccc(/C=C(/C#N)C(=O)Nc2ccc(O)cc2)cc1C(=O)O | 12.2 µM (active) | – |
| Cc1c(C(=O)c2ccccc2)c2ccccn2c1CCc1ccccn1 | – | 1.91 |
| CC(=O)C1=CCC(c2ccccc2)N(S(=O)(=O)c2ccc(C)cc2)C1 (centres undefined) | – | -25.6 |
| COc1ccc(-c2cn3cc(C)ccc3n2)cc1F | > 39 µM | – |
| COc1ccc(S(=O)(=O)N2CCC[C@H]2C(=O)N2CCC[C@H]2C(=O)NCc2ccncc2)cc1C | – | -1.46 |
| CCNC(=O)[C@H]1[C@H](CO)[C@H]2Cn3c(ccc(-c4ccccc4)c3=O)[C@H]2N1CC | – | 1.74 |
| CC1(C)CC(=O)C(C=Nc2ccc(N)cc2)=C(O)C1 | – | -6.16 |
| O=C(O)c1ccc(/C=N/NC(=S)NCCN2CCOCC2)cc1 | – | -2.89 |
| CC(C)c1cc(CN2CCN(Cc3ccc(F)c(F)c3)C(CCO)C2)[nH]n1 (centres undefined) | – | -11.1 |
| O=C(N/N=C/c1cccc([N+](=O)[O-])c1)c1ccc(Br)cc1 | – | -2.73 |
| CCCCn1c(N)c(N(CCOC)C(=O)CSc2nnc(-c3ccco3)n2CC)c(=O)[nH]c1=O | – | 5.63 |
| CC1CN=C(Nc2cccc(S(=O)(=O)N(C)C)c2)S1 (centres undefined) | – | 4.21 |
| COc1ccc(-c2ccc(OC(=O)NC3CCS(=O)(=O)C3)cc2)cc1 (centres undefined) | 12.6 µM (active) | – |
| O=C(Cc1ccccc1)NNC(=S)NC(=O)c1cccnc1 | > 39 µM | – |
| COC(=O)c1sc2nc(SCc3ccccc3C)n(N)c(=O)c2c1C | – | 4.71 |

| SMILES | AC50 | activity change, negative = inhibition [%] |
| --- | --- | --- |
| O=S(=O)(NC1CCCCCCC1)c1ccc(F)cc1 | – | -9.37 |
| Cn1c(=O)c2[nH]c(=S)n(Cc3ccccc3)c2n(C)c1=O | 14.4 µM (active) | – |
| COCC(=O)N1CC[C@@H]2[C@@H](CO)N(C)c3ccc(-c4ccccc4)cc3[C@@H]21 | 3.88 µM (active) | – |
| CCOc1ccccc1/C=C/c1onc(C)c1S(=O)(=O)N1CCC(C(=O)NC(C)C)CC1 | – | 2.28 |
| CCOc1cc(/C=N/n2cnnc2)ccc1O | – | -19.8 |
| CC(C)CNC(=O)C(=O)NCC1CCCN1S(=O)(=O)c1cccs1 (centres undefined) | – | -5.14 |
| Oc1ccc(-c2nccs2)cc1 | 10.2 µM (active) | – |
| CC(=O)N1CC[C@@H]2[C@@H](CO)Nc3ccc(-c4ccccc4)cc3[C@@H]21 | 11.5 µM (active) | – |
| CC(=O)C(Sc1nccc(-c2cccs2)n1)C(C)=O | 9.69 µM (active) | – |
| OCC[C@H]1C[C@H](O)[C@@H](O)[C@@]2(Cc3ccccc3CO2)O1 | – | -8 |
| Cc1cc(C(=O)CSc2nnnn2-c2ccccc2)c(C)n1-c1ccc2c(c1)OCO2 | – | -2.26 |
| O=C(CSc1cccc2cccnc12)N/N=C/c1ccc(F)cc1 | – | -15.4 |
| O=C1NC(=O)/C(=C/c2ccc(O)cc2)S1 | 8.69 µM (active) | – |
| COc1ccc(C(=O)/C=C/c2ccc(O)cc2)c2c1CC(O)C(C)(C)O2 (centres undefined) | – | -8.07 |
| O=C(C[C@@H]1CC[C@@H]2[C@H](COC[C@@H](O)CN2C(=O)Nc2ccc(Cl)c(Cl)c2)O1)NCc1ccncc1 | – | -7.79 |
| O=C1Nc2ccccc2C1c1ncc(C(F)(F)F)cc1Cl (centres undefined) | – | -15.9 |
| CCNC(=O)C[C@H]1CC[C@@H]2[C@@H](COc3ccc(NC(=O)c4ccc5c(c4)OCO5)cc3C(=O)N2C)O1 | > 39 µM | – |
| Cc1ccc(C2=NS(=O)(=O)N(C)C(C(=O)NC(C)c3ccccc3)=C2)cc1 (centres undefined) | – | -6.45 |
| O=C(CCn1c(=O)oc2cc(Cl)ccc21)Nc1ccc(O)cc1 | 4.49 µM (active) | – |
